TRHR ag = TRH receptor (human) agonism; P34981; TRHR cells, calcium flux fluo-8, FDSS agonist mode; activation, % at 2 µM; 0.18% of 360,000 active; AID 493084; further: 0% is about no effect
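TRHR-expressing cells loaded with fluo-8 calcium dye; 23 nL library compound pin-transferred, kinetic FDSS fluorescence (Ex 480/Em 530) recorded about 180 s for agonist-induced calcium release, before a 10 nM TRH EC20 addition for potentiator mode.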
D1 antag = human D1 dopamine receptor antagonism. P21728. HEK293 TREx D1 cells, calcium flux, dopamine EC80; active compounds read low. activity change, negative = inhibition, % at 10 µM. 3.2% of 360,000 active; in the data active means activity change below about -30%; further: on the % scale 0 is the no-effect control and ±100 the full control effect
Target sequence (P21728 whole entry, looked up): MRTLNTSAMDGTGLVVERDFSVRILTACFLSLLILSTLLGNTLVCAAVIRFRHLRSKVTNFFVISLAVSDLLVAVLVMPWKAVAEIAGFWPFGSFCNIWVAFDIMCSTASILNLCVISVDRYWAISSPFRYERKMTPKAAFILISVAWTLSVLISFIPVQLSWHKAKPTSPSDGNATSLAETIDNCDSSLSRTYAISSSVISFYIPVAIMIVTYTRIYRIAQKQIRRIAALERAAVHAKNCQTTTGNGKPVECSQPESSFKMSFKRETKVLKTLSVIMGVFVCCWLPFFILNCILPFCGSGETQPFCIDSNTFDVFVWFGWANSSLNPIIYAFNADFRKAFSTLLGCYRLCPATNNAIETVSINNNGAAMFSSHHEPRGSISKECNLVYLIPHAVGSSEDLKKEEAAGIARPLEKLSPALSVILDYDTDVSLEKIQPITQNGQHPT
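Tetracycline-induced HEK293 Trex D1 cells, force-coupled to calcium, dye-loaded; compounds added and read 180 s, then EC80 dopamine added and calcium flux tracked kinetically another 180 s.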
TRHR enhancer = allosterically enhances the human TRH receptor; P34981; TRHR cells, fluo-8 calcium fluorescence, EC20 TRH enhancement; enhancement, % at 2 µM; 0.66% of 360,000 active; in the data active means enhancement above about 30%; further: 0% is about no effect
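Enhancer read-out: after compound pinning and an initial kinetic agonist-mode read, an EC20 of TRH (10 nM final) was injected and fluo-8 calcium signal (Ex 480/Em 530) followed at 1 s/cycle for 100 cycles in TRHR-expressing cells.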
D1 potentiator = enhances dopamine response at the human D1 receptor. P21728. HEK293 TREx D1 cells, calcium flux, dopamine EC20 potentiation. potentiation, % at 10 µM. 0.036% of 360,000 active. AID 504651; in the data active means potentiation above about 30%; further: 0% is about no effect
D1 agonist = agonists of human D1 dopamine receptor; P21728; HEK293 T-REx D1 cells, calcium flux, agonist mode; activation, % at 2 µM; 1% of 360,000 active; further: 0% is about no effect
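Inducible HEK293 T-REx D1 cells, force-coupled to calcium signalling, were plated at 4000 cells/well with tetracycline and held overnight at 30 C. After no-wash calcium dye loading, compound-evoked calcium rise over 180 s flagged agonists.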
The depositor's hits bear a star. Sampled rows, rich in hits. Any-hit rate of the full collection: about 4.7%. Unless noted, no stated cut-off is given here; in the data, active means activation above about 30%; inactive means the rest.

How did COc1cccc(CN(C)C(=O)C23CC4CC(CC(C4)C2)C3)c1 do in these assays?
TRHR ag: 0; D1 antag: -34*; TRHR enhancer: 23; D1 potentiator: 3; D1 agonist: 2

What do the screens show for `COc1ccc(OC)c(NC(=O)COc2coc(CN3CCc4ccccc43)cc2=O)c1`?
TRHR ag: -1; D1 antag: -36*; TRHR enhancer: 4; D1 potentiator: -10; D1 agonist: 7

What do the screens show for `Cc1cccc(C(=O)N2CCN(c3ccc([N+](=O)[O-])c(NCc4ccco4)c3)CC2)c1`?
TRHR ag: 0; D1 antag: -67*; TRHR enhancer: 12; D1 potentiator: -10; D1 agonist: 3

What do the screens show for `Cc1csc2nc(COC(=O)COc3ccccc3F)cc(=O)n12`?
TRHR ag: 0; D1 antag: -46*; TRHR enhancer: 3; D1 potentiator: -4; D1 agonist: 5

Results for Cc1ccc(S(=O)(=O)CC(=O)Nc2sc3c(c2C#N)CCCC3)cc1 ?
TRHR ag: -1; TRHR enhancer: -1; D1 potentiator: 0; D1 agonist: 0

What do the screens show for `Cn1c(/C(C#N)=C/c2ccccc2Br)nc2ccccc21`?
TRHR ag: -2; D1 antag: -16; TRHR enhancer: -3; D1 potentiator: 1; D1 agonist: -1

Results for N#CNC(=Nc1cccc(F)c1)SCc1cccc(F)c1 ?
TRHR ag: 2; D1 antag: -32*; TRHR enhancer: -4; D1 potentiator: -6; D1 agonist: 23

How did O=C(Cc1csc(Nc2nc(=S)[nH]c3ccccc23)n1)NCCCN1CCN(c2ccccc2F)CC1 do in these assays?
TRHR ag: 0; D1 antag: -86*; TRHR enhancer: -5; D1 potentiator: -17; D1 agonist: 0

What do the screens show for `COc1cccc(Cc2nc3ccccc3nc2SCC(=O)N2CCCc3ccccc32)c1`?
TRHR ag: 1; D1 antag: -3; TRHR enhancer: 3; D1 potentiator: -1; D1 agonist: 6

How did Cc1cc(C(F)(F)F)nn1-c1nc(-c2ccccc2)cc(C(F)(F)F)n1 do in these assays?
TRHR ag: 3; D1 antag: 20; TRHR enhancer: -6; D1 potentiator: 0; D1 agonist: 10

Results for O=C(C1CCC(=O)N1Cc1ccccc1Cl)N1CCN(c2ccc(F)cc2)CC1 (stereo not given) ?
TRHR ag: 0; D1 antag: -48*; TRHR enhancer: 0; D1 potentiator: -6; D1 agonist: 0

Results for CCN(CC(=O)Nc1cccc(S(=O)(=O)N(C)c2ccccc2)c1)Cc1ccccc1 ?
TRHR ag: 2; D1 antag: 2; TRHR enhancer: -8; D1 potentiator: 4; D1 agonist: 11

How did CC1(C)C2CCC1(CS(=O)(=O)NC1CCCC1)C(=O)C2 (stereo not given) do in these assays?
TRHR ag: 0; D1 antag: 12; TRHR enhancer: -3; D1 potentiator: -1; D1 agonist: 4

What do the screens show for `Cc1nc2ccc(NS(=O)(=O)c3ccc4c(c3)OCCO4)cc2s1`?
TRHR ag: 1; D1 antag: -31*; TRHR enhancer: -3; D1 potentiator: -3; D1 agonist: 25

What do the screens show for `Cc1cc2c(s1)c1cnn(Cc3ccc(Cl)c(Cl)c3)c(=O)c1n2C`?
TRHR ag: 0; D1 antag: -10; TRHR enhancer: 1; D1 potentiator: -6; D1 agonist: 1

What do the screens show for `COc1ccc(CCNC(=O)Cn2c(=O)c3cccn3c3ccccc32)cc1OC`?
TRHR ag: 1; D1 antag: 4; TRHR enhancer: -12; D1 potentiator: -5; D1 agonist: 7

What do the screens show for `Clc1ccc(CNc2ccc(CNc3ncn[nH]3)cc2)c(Cl)c1`?
TRHR ag: 0; D1 antag: -46*; TRHR enhancer: 2; D1 potentiator: -12; D1 agonist: 7

How did COc1cccc(-c2nc3c(C#N)c[nH]n3c2NC2CCCC2)c1OC do in these assays?
TRHR ag: 0; D1 antag: -52*; TRHR enhancer: -8; D1 potentiator: -3; D1 agonist: 6

Compound activity as filed in PubChem BioAssay.
